Measured values reported in PMC7862700, “An all-to-all approach to the identification of sequence-specific readers for epigenetic DNA modifications on cytosine”.

Experiments:
Assay in all cases: DAPPL (digital affinity profiling via proximity ligation, sequencing); 10 mM Tris-HCl pH 7.5, 50 mM NaCl, 1 mM DTT, 4% glycerol, room temperature, 30 min; GST-TFs on glutathione beads, 16-mer random dsDNA library, 0.1% formaldehyde crosslink after washing; high values mean tight binding
Settings in all cases: protein: recombinant; tags: N-terminal GST; dsDNA, one strand shown
[1] = target: T1, FLI1 (Homo sapiens, UniProt Q01543 1-452)
T1 sequence: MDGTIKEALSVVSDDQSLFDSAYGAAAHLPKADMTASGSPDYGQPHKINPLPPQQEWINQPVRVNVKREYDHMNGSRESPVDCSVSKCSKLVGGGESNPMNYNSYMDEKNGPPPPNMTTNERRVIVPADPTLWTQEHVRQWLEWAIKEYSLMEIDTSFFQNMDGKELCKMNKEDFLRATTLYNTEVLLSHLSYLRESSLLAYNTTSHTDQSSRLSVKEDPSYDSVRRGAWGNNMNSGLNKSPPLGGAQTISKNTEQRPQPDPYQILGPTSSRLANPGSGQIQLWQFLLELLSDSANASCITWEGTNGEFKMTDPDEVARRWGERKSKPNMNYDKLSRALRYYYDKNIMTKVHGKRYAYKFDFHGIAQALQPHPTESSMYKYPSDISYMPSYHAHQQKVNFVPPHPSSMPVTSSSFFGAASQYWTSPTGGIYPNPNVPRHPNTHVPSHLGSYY
Summary of the method: (§1)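 GST fusions of human transcription factors were expressed in yeast and captured with glutathione beads. Once given DNA barcodes and pooled alongside a tag-only sample, they were incubated for 30 min at room temperature with 200 nmole of a random double-stranded 16-mer DNA library in Tris/NaCl/DTT/glycerol buffer, then washed, crosslinked (0.1% formaldehyde), proximity-ligated, PCR-amplified and sequenced on an Illumina NextSeq500. The binding signal of each hexamer is its read frequency for a factor divided by its frequency for the tag-only sample.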

[2] = target: T2, GABPA (Homo sapiens, UniProt Q06546 1-454)
T2 sequence: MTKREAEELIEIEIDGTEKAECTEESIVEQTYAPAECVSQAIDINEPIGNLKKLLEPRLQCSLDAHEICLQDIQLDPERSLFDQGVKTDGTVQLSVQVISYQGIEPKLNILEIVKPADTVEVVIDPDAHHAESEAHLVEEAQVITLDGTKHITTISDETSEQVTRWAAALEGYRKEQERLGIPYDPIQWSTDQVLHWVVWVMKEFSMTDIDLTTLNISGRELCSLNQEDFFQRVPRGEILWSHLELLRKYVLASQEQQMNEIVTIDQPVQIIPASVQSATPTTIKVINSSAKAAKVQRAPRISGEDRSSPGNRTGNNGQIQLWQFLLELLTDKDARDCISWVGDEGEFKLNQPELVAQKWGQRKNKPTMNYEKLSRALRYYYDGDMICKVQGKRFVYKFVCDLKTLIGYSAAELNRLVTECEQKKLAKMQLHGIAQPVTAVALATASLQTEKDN
Summary of the method: as §1

[3] = target: T3, ERG (Homo sapiens, UniProt P11308 1-479)
T3 sequence: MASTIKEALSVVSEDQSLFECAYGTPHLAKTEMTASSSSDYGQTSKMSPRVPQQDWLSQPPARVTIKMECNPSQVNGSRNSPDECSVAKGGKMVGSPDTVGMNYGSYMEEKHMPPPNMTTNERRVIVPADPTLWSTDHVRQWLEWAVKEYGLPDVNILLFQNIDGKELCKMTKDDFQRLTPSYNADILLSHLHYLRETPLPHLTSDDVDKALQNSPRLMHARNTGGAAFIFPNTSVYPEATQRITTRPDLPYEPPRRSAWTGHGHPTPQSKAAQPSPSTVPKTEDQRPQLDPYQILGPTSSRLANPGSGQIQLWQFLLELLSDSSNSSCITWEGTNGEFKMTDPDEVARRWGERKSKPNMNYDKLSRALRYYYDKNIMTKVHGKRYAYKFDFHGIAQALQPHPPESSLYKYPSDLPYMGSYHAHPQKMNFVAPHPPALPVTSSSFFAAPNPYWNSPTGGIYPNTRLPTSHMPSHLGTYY
Summary of the method: as §1

[4] = target: ELF1 (Homo sapiens, UniProt P32519 1-619)
Summary of the method: as §1

[5] = target: T4, EHF (Homo sapiens, UniProt Q9NZC4 1-300)
T4 sequence: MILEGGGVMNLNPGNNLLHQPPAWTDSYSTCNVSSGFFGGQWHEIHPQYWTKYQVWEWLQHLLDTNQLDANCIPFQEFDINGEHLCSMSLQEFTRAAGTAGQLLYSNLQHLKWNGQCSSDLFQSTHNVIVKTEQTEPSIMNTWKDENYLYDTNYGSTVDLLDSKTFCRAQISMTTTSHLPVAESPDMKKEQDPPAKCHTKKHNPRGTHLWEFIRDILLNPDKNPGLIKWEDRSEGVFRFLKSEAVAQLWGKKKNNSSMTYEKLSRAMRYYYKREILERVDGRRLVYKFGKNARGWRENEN
Summary of the method: as §1

[6] = target: SPI1 (Homo sapiens, UniProt P17947 1-270)
Summary of the method: as §1

[7] = target: SPIB (Homo sapiens, UniProt Q01892 1-262)
Summary of the method: as §1

[8] = target: T5, ELK3 (Homo sapiens, UniProt P41970 1-407)
T5 sequence: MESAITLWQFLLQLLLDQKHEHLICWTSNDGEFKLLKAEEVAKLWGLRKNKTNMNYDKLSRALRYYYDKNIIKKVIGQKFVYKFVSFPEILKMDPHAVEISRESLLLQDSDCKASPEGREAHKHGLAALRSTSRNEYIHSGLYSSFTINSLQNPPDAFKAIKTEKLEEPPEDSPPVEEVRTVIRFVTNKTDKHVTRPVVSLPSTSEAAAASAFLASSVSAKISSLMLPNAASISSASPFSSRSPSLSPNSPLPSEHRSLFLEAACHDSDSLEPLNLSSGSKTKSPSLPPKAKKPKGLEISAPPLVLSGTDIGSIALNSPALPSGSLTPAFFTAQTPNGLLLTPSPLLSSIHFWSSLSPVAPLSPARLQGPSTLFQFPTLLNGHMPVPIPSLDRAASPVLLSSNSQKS
Summary of the method: as §1

[9] = target: T6, FEV (Homo sapiens, UniProt Q99581 1-238)
T6 sequence: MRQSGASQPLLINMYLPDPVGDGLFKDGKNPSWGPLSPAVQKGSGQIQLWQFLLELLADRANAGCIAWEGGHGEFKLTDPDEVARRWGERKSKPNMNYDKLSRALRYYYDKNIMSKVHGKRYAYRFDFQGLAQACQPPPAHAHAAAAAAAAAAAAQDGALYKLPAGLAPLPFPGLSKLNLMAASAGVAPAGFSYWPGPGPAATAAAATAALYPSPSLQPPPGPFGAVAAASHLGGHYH
Summary of the method: as §1

[10] = target: ETV5 (Homo sapiens, UniProt P41161 1-510)
Summary of the method: as §1

[11] = target: T7, SPIC (Homo sapiens, UniProt Q8N5J4 1-248)
T7 sequence: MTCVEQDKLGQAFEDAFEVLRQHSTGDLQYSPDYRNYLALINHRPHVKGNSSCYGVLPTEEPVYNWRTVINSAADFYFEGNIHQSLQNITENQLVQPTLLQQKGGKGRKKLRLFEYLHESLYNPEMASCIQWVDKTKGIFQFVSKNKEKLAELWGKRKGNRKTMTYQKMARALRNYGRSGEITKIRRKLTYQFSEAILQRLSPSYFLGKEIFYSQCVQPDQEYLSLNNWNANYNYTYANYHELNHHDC
Summary of the method: as §1

[12] = target: ELF4 (Homo sapiens, UniProt Q99607 1-663)
Summary of the method: as §1

[13] = target: ETV1 (Homo sapiens, UniProt P50549 1-477)
Summary of the method: as §1

[14] = target: T8, ERF (Homo sapiens, UniProt P50548 1-548)
T8 sequence: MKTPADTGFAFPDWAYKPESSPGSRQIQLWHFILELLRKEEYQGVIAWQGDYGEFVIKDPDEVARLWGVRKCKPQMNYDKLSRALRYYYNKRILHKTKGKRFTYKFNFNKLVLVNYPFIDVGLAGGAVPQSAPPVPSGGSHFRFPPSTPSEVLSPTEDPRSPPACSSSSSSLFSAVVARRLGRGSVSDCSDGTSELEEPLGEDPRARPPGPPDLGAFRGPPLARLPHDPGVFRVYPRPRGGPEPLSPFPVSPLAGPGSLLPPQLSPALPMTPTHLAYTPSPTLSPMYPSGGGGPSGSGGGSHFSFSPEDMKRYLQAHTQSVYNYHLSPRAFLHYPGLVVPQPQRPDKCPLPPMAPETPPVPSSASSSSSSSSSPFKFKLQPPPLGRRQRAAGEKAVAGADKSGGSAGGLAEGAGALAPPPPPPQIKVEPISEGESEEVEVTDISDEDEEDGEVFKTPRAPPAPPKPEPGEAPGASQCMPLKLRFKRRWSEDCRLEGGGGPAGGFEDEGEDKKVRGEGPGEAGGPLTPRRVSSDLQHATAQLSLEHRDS
Summary of the method: as §1

[15] = target: T9, ETV3L (Homo sapiens, UniProt Q6ZN32 1-361)
T9 sequence: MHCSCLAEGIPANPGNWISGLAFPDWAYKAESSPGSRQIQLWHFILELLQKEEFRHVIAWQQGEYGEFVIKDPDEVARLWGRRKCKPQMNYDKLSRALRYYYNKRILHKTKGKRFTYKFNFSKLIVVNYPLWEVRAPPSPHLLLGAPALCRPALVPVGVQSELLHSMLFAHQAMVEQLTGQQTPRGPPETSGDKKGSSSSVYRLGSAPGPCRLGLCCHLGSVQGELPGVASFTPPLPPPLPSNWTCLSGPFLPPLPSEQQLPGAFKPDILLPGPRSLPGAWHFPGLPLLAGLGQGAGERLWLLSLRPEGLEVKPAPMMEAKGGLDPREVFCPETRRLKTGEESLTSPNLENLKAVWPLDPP
Summary of the method: as §1

[16] = target: T10, ETS2 (Homo sapiens, UniProt P15036 1-469)
T10 sequence: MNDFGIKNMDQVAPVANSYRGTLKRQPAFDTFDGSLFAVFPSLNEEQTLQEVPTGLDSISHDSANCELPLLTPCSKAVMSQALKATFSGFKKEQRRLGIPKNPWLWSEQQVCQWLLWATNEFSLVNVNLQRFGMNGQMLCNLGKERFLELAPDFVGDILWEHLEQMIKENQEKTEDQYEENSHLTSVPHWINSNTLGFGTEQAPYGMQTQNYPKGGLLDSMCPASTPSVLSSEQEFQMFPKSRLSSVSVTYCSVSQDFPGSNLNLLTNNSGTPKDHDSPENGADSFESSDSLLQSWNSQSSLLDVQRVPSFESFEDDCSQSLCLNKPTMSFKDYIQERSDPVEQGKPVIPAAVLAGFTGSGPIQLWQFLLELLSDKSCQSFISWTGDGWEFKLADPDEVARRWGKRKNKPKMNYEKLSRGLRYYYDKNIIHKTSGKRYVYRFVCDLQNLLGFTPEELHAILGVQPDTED
Summary of the method: as §1

[17] = target: T11, ELF5 (Homo sapiens, UniProt Q9UKW6-2 1-255)
T11 sequence: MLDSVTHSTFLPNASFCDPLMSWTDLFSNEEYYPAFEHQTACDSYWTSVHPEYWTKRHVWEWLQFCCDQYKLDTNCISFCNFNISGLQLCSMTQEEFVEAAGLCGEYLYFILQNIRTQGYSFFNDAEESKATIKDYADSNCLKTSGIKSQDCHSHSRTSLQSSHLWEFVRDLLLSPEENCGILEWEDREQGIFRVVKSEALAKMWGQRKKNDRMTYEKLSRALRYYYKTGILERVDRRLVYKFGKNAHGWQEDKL
Summary of the method: as §1

[18] = target: T12, ETV3 (Homo sapiens, UniProt P41162-2 1-143)
T12 sequence: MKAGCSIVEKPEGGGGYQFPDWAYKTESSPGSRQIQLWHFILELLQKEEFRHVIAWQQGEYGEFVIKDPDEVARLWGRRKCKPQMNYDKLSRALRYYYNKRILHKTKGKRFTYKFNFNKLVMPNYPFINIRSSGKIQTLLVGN
Summary of the method: as §1

[19] = target: ETV6 (Homo sapiens, UniProt P41212 1-452)
Summary of the method: as §1

ELF1, sequence (P32519 whole entry): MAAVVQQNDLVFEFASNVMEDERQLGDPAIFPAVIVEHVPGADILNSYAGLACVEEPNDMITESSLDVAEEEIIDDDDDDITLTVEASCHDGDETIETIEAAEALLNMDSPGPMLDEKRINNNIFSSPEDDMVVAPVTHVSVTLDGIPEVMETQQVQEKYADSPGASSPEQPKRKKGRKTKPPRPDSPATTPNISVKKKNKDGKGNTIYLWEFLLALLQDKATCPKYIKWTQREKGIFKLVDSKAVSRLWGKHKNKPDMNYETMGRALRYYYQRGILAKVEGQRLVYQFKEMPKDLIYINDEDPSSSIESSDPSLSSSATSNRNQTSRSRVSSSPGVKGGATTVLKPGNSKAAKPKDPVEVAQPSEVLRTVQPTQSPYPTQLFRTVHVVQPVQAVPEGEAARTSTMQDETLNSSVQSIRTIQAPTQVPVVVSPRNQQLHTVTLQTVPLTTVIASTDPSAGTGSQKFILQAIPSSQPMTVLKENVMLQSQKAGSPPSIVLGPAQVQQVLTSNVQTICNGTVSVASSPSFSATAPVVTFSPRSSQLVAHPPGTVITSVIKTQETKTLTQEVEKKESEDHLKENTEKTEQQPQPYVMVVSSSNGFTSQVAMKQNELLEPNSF
ETV1, sequence (P50549 whole entry): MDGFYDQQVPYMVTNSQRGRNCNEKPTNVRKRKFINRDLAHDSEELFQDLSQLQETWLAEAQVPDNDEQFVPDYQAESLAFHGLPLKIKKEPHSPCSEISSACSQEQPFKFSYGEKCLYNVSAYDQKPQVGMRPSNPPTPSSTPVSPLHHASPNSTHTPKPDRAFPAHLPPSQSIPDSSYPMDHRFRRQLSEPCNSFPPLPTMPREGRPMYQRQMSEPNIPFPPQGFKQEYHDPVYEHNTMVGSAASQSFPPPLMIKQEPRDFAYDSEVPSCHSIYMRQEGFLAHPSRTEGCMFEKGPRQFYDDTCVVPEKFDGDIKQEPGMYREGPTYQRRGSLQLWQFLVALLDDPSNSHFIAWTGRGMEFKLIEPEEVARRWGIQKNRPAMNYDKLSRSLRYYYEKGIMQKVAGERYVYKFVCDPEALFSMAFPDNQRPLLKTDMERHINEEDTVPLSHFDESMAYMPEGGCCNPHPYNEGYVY
ETV6, sequence (P41212 whole entry): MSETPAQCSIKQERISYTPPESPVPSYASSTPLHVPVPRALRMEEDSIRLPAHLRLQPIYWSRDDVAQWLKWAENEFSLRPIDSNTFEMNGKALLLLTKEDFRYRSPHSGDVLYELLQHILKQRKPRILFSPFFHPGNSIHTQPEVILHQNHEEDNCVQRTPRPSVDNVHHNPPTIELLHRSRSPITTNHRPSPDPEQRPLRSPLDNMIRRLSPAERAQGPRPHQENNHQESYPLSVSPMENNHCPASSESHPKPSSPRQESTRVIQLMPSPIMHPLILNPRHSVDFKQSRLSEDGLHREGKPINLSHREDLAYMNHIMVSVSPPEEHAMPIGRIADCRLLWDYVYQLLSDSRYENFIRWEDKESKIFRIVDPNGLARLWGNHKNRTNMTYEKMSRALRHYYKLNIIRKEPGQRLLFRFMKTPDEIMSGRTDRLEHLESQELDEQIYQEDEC
SPIB, sequence (Q01892 whole entry): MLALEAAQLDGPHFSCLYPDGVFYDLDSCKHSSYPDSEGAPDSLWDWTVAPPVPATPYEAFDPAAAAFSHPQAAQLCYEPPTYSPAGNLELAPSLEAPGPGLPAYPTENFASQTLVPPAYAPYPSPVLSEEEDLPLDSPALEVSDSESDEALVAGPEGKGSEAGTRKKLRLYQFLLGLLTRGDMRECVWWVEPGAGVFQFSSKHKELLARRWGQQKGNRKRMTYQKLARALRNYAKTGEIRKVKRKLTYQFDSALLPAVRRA
ETV5, sequence (P41161 whole entry): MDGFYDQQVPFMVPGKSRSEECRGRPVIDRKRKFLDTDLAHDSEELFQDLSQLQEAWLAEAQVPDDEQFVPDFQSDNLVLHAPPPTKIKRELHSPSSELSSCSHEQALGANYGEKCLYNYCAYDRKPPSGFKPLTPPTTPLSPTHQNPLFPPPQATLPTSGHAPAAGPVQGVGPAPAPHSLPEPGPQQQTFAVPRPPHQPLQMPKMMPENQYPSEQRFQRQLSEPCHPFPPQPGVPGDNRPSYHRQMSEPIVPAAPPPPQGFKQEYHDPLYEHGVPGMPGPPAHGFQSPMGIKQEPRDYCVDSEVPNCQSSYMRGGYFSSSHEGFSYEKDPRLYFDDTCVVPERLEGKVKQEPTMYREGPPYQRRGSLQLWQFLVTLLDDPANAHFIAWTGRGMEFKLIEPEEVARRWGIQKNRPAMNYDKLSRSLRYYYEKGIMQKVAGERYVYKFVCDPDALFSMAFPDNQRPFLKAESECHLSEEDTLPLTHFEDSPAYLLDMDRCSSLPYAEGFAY
ELF4, sequence (Q99607 whole entry): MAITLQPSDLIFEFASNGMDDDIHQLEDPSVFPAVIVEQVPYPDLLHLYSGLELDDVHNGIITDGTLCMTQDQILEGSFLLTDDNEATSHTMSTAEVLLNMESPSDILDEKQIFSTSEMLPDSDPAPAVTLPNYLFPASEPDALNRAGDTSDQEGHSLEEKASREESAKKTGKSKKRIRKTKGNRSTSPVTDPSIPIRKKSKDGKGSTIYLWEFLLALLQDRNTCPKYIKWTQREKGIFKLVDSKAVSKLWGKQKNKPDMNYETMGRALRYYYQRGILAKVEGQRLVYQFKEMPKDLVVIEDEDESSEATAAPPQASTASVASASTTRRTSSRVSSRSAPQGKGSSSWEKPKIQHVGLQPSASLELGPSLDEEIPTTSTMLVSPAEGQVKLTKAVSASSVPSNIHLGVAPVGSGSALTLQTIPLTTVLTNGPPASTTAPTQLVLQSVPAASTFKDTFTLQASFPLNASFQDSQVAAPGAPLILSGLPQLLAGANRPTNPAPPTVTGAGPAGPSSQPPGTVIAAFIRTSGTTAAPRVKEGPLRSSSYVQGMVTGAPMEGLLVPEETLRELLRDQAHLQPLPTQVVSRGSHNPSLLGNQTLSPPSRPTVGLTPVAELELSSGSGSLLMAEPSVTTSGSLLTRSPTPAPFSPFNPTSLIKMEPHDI

Which binding signal [1] does the source give for GCTTGT here?
Its binding signal is 1.22 fold enrichment (6-mer frequency, TF over GST control).

And the binding signal [2]?
Its binding signal is 1.08 fold enrichment (6-mer frequency, TF over GST control).

And the binding signal [3]?
The binding signal was 1.05 fold enrichment (6-mer frequency, TF over GST control).

What about the binding signal [4] of the same sequence?
The binding signal was 1.11 fold enrichment (6-mer frequency, TF over GST control).

And the binding signal [5]?
Its binding signal is 1.13 fold enrichment (6-mer frequency, TF over GST control).

What about the binding signal [6] of the same sequence?
The binding signal was 1.15 fold enrichment (6-mer frequency, TF over GST control).

And the binding signal [7]?
Its binding signal is 1.13 fold enrichment (6-mer frequency, TF over GST control).

And the binding signal [8]?
The binding signal was 1.12 fold enrichment (6-mer frequency, TF over GST control).

What about the binding signal [9] of the same sequence?
Its binding signal is 1.02 fold enrichment (6-mer frequency, TF over GST control).

And the binding signal [10]?
The binding signal was 1.2 fold enrichment (6-mer frequency, TF over GST control).

What about the binding signal [11] of the same sequence?
The binding signal was 1.26 fold enrichment (6-mer frequency, TF over GST control).

And the binding signal [12]?
Its binding signal is 1.07 fold enrichment (6-mer frequency, TF over GST control).

And the binding signal [13]?
The binding signal was 1.13 fold enrichment (6-mer frequency, TF over GST control).

And the binding signal [14]?
Its binding signal is 1.18 fold enrichment (6-mer frequency, TF over GST control).

And the binding signal [15]?
The binding signal was 1.02 fold enrichment (6-mer frequency, TF over GST control).

What about the binding signal [16] of the same sequence?
The binding signal was 1.07 fold enrichment (6-mer frequency, TF over GST control).

And the binding signal [17]?
The binding signal was 1.05 fold enrichment (6-mer frequency, TF over GST control).

What about the binding signal [18] of the same sequence?
The binding signal was 1.11 fold enrichment (6-mer frequency, TF over GST control).

And the binding signal [19]?
The binding signal was 1.02 fold enrichment (6-mer frequency, TF over GST control).
